# Measurements taken from the supplement of paper PMC10849652.
# Targets with a hit are over-represented here; the source holds about 8,800 in all. About 0.5% of all pairs of compound and target were hits. A number with no mark means an inactive call.
# Compound: O=C(CCCCCCC(=O)Nc1ccccc1)NO [vorinostat]
# Assay: log2 fold change, soluble protein after heating vs DMSO (PISA); higher = thermal stabilisation; K562 lysate, 10 uM; active = over 0.2 and 3.5 SD of the protein, either way, in both replicates (recomputed)
# Outline: (§1)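 K562 pellets were dounce-homogenised in PBS pH 7.4 with 1 mM MgCl2, and the crude extract at 1 mg/mL protein was treated with 10 μM compound for 30 min. Aliquots were heated for 3 min across 48°C-58°C, pooled, and brought to 0.5% NP-40 at 4°C; soluble protein was the supernatant after 21,000xg for 90 min. Soluble protein was quantified by TMTpro 16plex LC-MS/MS with channel sums equalised, and reported as log2 fold change in thermal stability against DMSO controls, with values from duplicates.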
# Sequence of UniProt P30622 (P30622 whole entry, looked up): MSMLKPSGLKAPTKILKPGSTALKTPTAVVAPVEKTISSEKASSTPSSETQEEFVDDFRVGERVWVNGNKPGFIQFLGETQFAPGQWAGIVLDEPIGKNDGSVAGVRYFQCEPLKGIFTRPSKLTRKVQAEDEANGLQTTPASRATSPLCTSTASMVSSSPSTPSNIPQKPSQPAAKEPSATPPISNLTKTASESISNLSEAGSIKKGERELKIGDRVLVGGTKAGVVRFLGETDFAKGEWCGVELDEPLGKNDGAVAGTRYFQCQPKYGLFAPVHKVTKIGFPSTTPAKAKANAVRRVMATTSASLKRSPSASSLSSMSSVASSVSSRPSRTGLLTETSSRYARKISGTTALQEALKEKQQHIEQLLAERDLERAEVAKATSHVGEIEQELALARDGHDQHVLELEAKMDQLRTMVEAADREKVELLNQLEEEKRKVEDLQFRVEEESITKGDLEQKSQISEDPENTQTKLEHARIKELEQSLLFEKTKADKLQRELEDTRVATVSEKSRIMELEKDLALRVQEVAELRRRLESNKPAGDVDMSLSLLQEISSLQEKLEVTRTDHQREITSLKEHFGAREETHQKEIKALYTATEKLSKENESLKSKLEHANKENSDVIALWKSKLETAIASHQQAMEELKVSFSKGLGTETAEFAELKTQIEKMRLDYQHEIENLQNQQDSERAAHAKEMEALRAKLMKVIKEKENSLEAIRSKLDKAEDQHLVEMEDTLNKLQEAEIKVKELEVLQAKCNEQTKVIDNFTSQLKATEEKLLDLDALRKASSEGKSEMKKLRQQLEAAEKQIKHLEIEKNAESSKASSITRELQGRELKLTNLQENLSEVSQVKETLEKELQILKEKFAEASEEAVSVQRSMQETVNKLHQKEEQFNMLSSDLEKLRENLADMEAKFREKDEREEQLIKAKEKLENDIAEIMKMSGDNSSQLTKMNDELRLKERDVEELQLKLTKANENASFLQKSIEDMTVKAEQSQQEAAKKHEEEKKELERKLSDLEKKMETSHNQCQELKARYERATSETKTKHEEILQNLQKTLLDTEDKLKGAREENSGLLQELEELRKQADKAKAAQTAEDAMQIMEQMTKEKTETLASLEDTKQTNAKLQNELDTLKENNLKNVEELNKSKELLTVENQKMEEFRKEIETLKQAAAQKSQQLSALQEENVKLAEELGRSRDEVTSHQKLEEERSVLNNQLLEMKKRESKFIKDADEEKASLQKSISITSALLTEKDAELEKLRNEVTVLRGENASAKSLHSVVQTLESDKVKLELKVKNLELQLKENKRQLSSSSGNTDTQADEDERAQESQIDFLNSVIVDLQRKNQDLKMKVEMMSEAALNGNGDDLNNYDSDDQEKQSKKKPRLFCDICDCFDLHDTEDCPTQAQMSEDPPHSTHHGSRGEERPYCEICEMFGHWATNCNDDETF
# Sequence of UniProt Q14019 (Q14019 whole entry, looked up): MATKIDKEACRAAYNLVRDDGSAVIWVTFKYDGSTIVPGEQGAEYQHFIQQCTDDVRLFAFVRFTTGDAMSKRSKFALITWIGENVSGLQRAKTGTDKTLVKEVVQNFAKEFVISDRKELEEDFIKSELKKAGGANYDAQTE
# Sequence of UniProt Q6UX07 (Q6UX07 whole entry, looked up): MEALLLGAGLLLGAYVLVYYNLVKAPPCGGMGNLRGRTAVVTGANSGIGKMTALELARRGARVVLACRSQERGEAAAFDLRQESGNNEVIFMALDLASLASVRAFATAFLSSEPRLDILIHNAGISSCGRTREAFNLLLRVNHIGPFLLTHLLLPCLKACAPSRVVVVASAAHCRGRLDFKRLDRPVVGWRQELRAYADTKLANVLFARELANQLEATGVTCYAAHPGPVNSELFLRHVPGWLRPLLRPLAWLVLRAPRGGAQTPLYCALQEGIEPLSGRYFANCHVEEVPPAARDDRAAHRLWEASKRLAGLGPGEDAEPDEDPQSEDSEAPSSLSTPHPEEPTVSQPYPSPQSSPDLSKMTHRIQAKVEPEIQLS
# Sequence of UniProt Q9UHI6 (Q9UHI6 whole entry, looked up): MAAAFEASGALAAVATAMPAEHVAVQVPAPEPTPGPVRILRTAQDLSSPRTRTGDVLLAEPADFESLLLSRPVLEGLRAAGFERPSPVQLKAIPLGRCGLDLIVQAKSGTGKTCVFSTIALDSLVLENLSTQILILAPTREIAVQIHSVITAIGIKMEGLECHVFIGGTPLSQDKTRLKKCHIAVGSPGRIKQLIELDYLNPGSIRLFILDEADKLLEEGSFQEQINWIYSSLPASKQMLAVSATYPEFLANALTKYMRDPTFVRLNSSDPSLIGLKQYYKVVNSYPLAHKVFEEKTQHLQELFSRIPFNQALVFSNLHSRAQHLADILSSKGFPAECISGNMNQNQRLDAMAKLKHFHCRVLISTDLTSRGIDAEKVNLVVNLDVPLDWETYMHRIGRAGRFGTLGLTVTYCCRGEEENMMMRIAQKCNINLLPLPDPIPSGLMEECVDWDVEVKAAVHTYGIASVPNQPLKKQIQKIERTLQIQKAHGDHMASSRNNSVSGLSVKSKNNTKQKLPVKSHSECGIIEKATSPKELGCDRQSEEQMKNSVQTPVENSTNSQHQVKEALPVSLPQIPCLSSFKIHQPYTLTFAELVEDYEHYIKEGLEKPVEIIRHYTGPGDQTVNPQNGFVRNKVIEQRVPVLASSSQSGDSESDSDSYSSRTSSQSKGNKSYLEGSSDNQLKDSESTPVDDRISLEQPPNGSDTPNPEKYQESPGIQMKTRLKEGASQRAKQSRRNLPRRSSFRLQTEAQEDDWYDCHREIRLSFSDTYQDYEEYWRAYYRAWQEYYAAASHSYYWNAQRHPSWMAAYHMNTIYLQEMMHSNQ
# Sequence of UniProt P50570 (P50570 whole entry, looked up): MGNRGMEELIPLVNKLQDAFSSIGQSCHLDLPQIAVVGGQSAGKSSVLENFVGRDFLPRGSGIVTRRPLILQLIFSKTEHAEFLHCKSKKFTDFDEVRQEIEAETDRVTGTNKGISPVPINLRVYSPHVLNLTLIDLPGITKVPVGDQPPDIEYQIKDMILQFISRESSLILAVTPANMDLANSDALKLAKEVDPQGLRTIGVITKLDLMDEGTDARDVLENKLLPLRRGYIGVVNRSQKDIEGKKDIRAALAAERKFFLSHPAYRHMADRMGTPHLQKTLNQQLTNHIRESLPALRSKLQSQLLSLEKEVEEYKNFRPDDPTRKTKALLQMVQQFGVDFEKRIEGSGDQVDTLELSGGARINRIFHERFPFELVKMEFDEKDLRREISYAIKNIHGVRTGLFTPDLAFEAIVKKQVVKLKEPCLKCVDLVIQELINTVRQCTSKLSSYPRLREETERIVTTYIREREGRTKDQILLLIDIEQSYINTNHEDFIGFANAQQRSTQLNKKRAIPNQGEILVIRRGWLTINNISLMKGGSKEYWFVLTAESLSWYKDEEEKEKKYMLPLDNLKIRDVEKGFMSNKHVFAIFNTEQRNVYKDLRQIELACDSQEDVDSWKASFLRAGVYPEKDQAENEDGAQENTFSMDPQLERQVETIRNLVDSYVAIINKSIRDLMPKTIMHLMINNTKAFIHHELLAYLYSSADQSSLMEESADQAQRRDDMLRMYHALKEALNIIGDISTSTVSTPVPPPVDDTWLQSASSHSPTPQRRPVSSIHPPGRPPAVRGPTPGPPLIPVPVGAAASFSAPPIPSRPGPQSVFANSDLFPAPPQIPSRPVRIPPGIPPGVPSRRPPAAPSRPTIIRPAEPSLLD
# Sequence of UniProt Q9Y600 (Q9Y600 whole entry, looked up): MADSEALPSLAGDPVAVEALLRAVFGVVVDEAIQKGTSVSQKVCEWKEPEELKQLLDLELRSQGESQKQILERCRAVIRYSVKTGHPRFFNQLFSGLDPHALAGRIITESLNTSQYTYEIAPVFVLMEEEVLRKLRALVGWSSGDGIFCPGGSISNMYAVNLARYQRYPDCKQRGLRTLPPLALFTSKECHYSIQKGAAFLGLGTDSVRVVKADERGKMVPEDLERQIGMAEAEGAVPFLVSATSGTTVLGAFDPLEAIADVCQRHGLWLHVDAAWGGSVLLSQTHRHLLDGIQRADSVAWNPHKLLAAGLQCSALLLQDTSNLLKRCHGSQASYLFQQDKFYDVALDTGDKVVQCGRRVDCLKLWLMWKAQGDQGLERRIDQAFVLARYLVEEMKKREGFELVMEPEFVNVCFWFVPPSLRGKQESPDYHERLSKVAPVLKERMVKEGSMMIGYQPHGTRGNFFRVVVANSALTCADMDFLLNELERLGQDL
# Sequence of UniProt Q96SQ9 (Q96SQ9 whole entry, looked up): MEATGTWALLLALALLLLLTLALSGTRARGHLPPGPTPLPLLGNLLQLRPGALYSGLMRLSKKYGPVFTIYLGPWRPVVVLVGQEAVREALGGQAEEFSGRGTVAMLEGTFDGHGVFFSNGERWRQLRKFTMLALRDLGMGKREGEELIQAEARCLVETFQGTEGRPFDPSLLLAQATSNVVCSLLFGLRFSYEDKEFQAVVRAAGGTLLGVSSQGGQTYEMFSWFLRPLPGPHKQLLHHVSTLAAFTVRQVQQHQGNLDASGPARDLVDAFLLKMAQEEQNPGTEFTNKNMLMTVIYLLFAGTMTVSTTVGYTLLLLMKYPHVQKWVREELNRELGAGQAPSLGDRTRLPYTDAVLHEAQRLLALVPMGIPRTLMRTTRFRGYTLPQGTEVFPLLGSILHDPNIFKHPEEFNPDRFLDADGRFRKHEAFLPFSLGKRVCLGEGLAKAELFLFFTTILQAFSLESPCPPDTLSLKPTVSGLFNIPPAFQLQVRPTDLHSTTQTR
# Sequence of UniProt Q8WXC6 (Q8WXC6 whole entry, looked up): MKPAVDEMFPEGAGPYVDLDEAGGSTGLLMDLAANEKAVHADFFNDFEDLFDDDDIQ
# Sequence of UniProt P67870 (P67870 whole entry, looked up): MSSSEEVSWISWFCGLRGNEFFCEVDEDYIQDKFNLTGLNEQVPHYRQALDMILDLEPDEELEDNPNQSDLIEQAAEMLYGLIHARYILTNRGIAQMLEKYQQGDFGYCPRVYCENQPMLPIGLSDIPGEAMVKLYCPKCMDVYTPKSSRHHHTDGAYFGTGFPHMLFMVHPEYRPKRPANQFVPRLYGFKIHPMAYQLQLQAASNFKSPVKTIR
row,Target,log2 fold change
1,CNST (UniProt Q6PJW8),0.056
2,DNM2 isoform 4 (UniProt P50570),-0.826 (active)
3,COTL1 (UniProt Q14019),0.147
4,CYP2S1 isoform 2 (UniProt Q96SQ9),0.067
5,CNK3/IPCEF1 isoform 2 (UniProt G9CGD6),-0.279
6,DMAC2L (UniProt Q99766),-0.174
7,DDX20 (UniProt Q9UHI6),-0.348 (active)
8,COL6A3 (UniProt P12111),0.273
9,CLIP1 isoform 2 (UniProt P30622),0.167
10,CNOT2 (UniProt F8VRS8),-0.056
11,DDX4 (UniProt Q9NQI0),-0.213
12,DONSON (UniProt Q9NYP3),-0.401 (active)
13,CSAD isoform 3 (UniProt Q9Y600),0.031
14,CYP4V2 (UniProt Q6ZWL3),0.055
15,DALRD3 (UniProt Q5D0E6),-0.895 (active)
16,CSNK2B (UniProt P67870),-0.016
17,COPS9 (UniProt Q8WXC6),0.341
18,DDA1 (UniProt Q9BW61),-0.289 (active)
19,CLCN3 isoform 2 (UniProt P51790),-0.286 (active)
20,DHRS13 (UniProt Q6UX07),1.11 (active)
21,CSNK2A1 (UniProt P68400),0.057
22,CLIP1 isoform 1 (UniProt P30622),0.092
23,CRLS1 (UniProt Q9UJA2),-0.572 (active)

# Compound: O=C(O)c1ccc2c(c1)nc(Nc1cccc(Cl)c1)c1ccncc12 [silmitasertib]
# Assay: as above
# Outline: as §1
row,Target,log2 fold change
1,CNST (UniProt Q6PJW8),-0.028
2,DNM2 isoform 4 (UniProt P50570),0.047
3,COTL1 (UniProt Q14019),0
4,CYP2S1 isoform 2 (UniProt Q96SQ9),-0.027
5,CNK3/IPCEF1 isoform 2 (UniProt G9CGD6),0.06
6,DMAC2L (UniProt Q99766),0.037
7,DDX20 (UniProt Q9UHI6),0.069
8,COL6A3 (UniProt P12111),0.002
9,CLIP1 isoform 2 (UniProt P30622),-0.035
10,CNOT2 (UniProt F8VRS8),0.152
11,DDX4 (UniProt Q9NQI0),0.101
12,DONSON (UniProt Q9NYP3),-0.123
13,CSAD isoform 3 (UniProt Q9Y600),0.075
14,CYP4V2 (UniProt Q6ZWL3),-0.038
15,DALRD3 (UniProt Q5D0E6),0.074
16,CSNK2B (UniProt P67870),0.595 (active)
17,COPS9 (UniProt Q8WXC6),-0.139
18,DDA1 (UniProt Q9BW61),-0.006
19,CLCN3 isoform 2 (UniProt P51790),0.033
20,DHRS13 (UniProt Q6UX07),0.059
21,CLIP1 isoform 1 (UniProt P30622),-0.01
22,CRLS1 (UniProt Q9UJA2),0.172
